We go through eight compounds from PubChem BioAssay (NCI).

Some test systems named below: SR leukemia; RPMI-8226 leukemia; OVCAR-8 ovarian; OVCAR-5 ovarian; OVCAR-4 ovarian; SK-OV-3 ovarian; IGROV1 ovarian; OVCAR-3 ovarian; HS 578T breast; NCI/ADR-RES ovarian; T-47D breast; BT-549 breast; MDA-MB-435 melanoma; SW-620 colon; MCF7 breast; HCT-116 colon; HCC-2998 colon; KM12 colon.
Common to all, as to assay: NCI-60 one-dose screen, 48 h (100 = growth as untreated, 0 = no growth, -100 = all killed)
Common to all, as to conditions: 10 µM unless noted

Molecules are shown by their SMILES. This is part of a sample that, as a whole, favours compounds with a hit. Of some 83,000 tested, about 20% had one in any assay.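 The endpoint reported here, percent growth, reads 100 for growth as untreated, 0 for no net growth and -100 for all cells dead.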 Values without a mark were called inactive. Activity calls are given as the source filed them. The calls were made as follows: active = growth percent below 10; inactive = the rest.

On to `Cc1nn2c(-c3nc4cc(Cl)c(Cl)cc4[nH]3)c(-c3ccc(F)cc3)nc2s1`, for which the growth in the assay with SR leukemia was 41.1%; in the assay on RPMI-8226 leukemia, 20.6%; in the assay with OVCAR-8 ovarian, 8.25% (active); with OVCAR-5 ovarian, 23.8%; with OVCAR-4 ovarian, -60% (active); in the assay with SK-OV-3 ovarian it was -73.1% (active). Moreover, the growth with IGROV1 ovarian is 21.2%; in the assay on OVCAR-3 ovarian, -13.2% (active); in the assay with HS 578T breast, 1.04% (active); in the assay with NCI/ADR-RES ovarian it was 21.4%; in the assay with T-47D breast, -0.149% (active); with BT-549 breast, 44.2%. Further, the growth in the assay with MDA-MB-435 melanoma is 26.6%; in the assay with SW-620 colon it was 39.5%; in the assay on MCF7 breast, 40.1%; in the assay on HCT-116 colon, 2.83% (active); in the assay with HCC-2998 colon it was 75.8%; with KM12 colon, 39.3%.

Turning to `N#CC1=C(N)Oc2ccc3ccccc3c2C1c1ccccc1Cl` (centres undefined), the growth in the assay on SR leukemia is 26.1%; in the assay on RPMI-8226 leukemia, 32.9%; in the assay with OVCAR-8 ovarian it was 61.8%; in the assay on OVCAR-5 ovarian it was 77.2%; in the assay with OVCAR-4 ovarian it was 78.9%; with SK-OV-3 ovarian, 55.9%. Further, the growth in the assay with IGROV1 ovarian was 34.1%; with OVCAR-3 ovarian, 31.2%; in the assay with HS 578T breast it was 40.4%; with NCI/ADR-RES ovarian it was 9.51% (active); in the assay on T-47D breast it was 38%; with BT-549 breast it was 31.7%. Also, the growth is -8.55% (active) in the assay on MDA-MB-435 melanoma; 30.6% with SW-620 colon; 18.1% with MCF7 breast; 18.3% in the assay on HCT-116 colon; 76% in the assay on HCC-2998 colon; 36% with KM12 colon.

With `C=CC(=O)N[C@H](Cc1ccc(-c2cc(Cl)cc(Cl)c2)cc1)[C@H](O)[C@@H](O)C(=O)O`, the growth is 81.6% in the assay with SR leukemia; 82.7% with RPMI-8226 leukemia; 90.9% in the assay on OVCAR-8 ovarian; 96% with OVCAR-5 ovarian; 96.9% with OVCAR-4 ovarian; 78.6% in the assay with SK-OV-3 ovarian. The growth in the assay with IGROV1 ovarian is 96.7%; in the assay with OVCAR-3 ovarian it was 101%; in the assay with HS 578T breast it was 95.5%; in the assay with NCI/ADR-RES ovarian it was 101%; in the assay with T-47D breast it was 90%; in the assay on BT-549 breast it was 87.4%. In addition, the growth is 102% in the assay on MDA-MB-435 melanoma; 98.1% in the assay on SW-620 colon; 87% with MCF7 breast; 75.5% in the assay on HCT-116 colon; 109% with HCC-2998 colon; 99.3% in the assay with KM12 colon.

In the case of `CC(=O)n1c(/C(C#N)=C/c2ccc(N(C)C)cc2)cc2ccccc21`, the growth in the assay on SR leukemia is 26.8%; with RPMI-8226 leukemia it was 16.2%; in the assay with OVCAR-8 ovarian, 40.3%; with OVCAR-5 ovarian, 60.7%; in the assay on OVCAR-4 ovarian it was 76.8%; in the assay with SK-OV-3 ovarian, 34.8%. The growth in the assay with IGROV1 ovarian was 40.3%; in the assay with OVCAR-3 ovarian it was 8.84% (active); in the assay on HS 578T breast, 11.9%; with NCI/ADR-RES ovarian it was 16.7%; in the assay with T-47D breast, 35.8%; in the assay with BT-549 breast, 17.7%. Further, the growth is 2.22% (active) in the assay with MDA-MB-435 melanoma; 24.6% in the assay on SW-620 colon; 20.1% in the assay with MCF7 breast; 27.7% in the assay on HCT-116 colon; 50.5% in the assay with HCC-2998 colon; 31.6% in the assay on KM12 colon.

In the case of `C=C(C)[C@@H]1CC[C@]2(C)[C@H](CC=C3[C@@H]4CC(C)(C)CC[C@]4(C(=O)OC)CC[C@]32C)[C@@]1(C)CC/C(N)=N/O`, the growth in the assay with SR leukemia was 0.151% (active); in the assay with RPMI-8226 leukemia, 34.9%; in the assay with OVCAR-8 ovarian it was 38.4%; with OVCAR-5 ovarian, 90.4%; in the assay on OVCAR-4 ovarian it was 36.4%; in the assay on SK-OV-3 ovarian, 68%. The growth in the assay on IGROV1 ovarian was 80.2%; with OVCAR-3 ovarian, 67.2%; with HS 578T breast, 72.4%; in the assay on NCI/ADR-RES ovarian it was -24.5% (active); in the assay on T-47D breast it was 6.99% (active); with BT-549 breast, 63.7%. In addition, the growth with MDA-MB-435 melanoma is 80.5%; with SW-620 colon it was 67.6%; with MCF7 breast, 3.92% (active); in the assay on HCT-116 colon, 18.5%; in the assay on HCC-2998 colon, -53% (active); with KM12 colon it was 61%.

On to `Cn1cnc2c1c(=O)n(CCC(=O)Nc1ccc(F)cc1)c(=O)n2C`, for which the growth is 102% with SR leukemia; 101% with RPMI-8226 leukemia; 102% with OVCAR-8 ovarian; 101% in the assay on OVCAR-5 ovarian; 109% in the assay with OVCAR-4 ovarian; 91.2% in the assay on SK-OV-3 ovarian. The growth is 107% in the assay with IGROV1 ovarian; 115% in the assay with OVCAR-3 ovarian; 106% with HS 578T breast; 109% in the assay with NCI/ADR-RES ovarian; 89.7% with T-47D breast; 91.1% in the assay with BT-549 breast. Further, the growth with MDA-MB-435 melanoma was 108%; in the assay on SW-620 colon, 107%; with MCF7 breast it was 101%; in the assay with HCT-116 colon, 86.5%; in the assay with HCC-2998 colon, 108%; in the assay on KM12 colon, 102%.

As to `O=C1c2cc3c(cc2-c2c1c1ccc(F)cc1c(=O)n2CCCN1CCOCC1)OCO3`, the growth was 4.41% (active) with SR leukemia; 46.1% in the assay with RPMI-8226 leukemia; 47% in the assay with OVCAR-8 ovarian; 78.9% with OVCAR-5 ovarian; 78.5% in the assay with OVCAR-4 ovarian; 20.1% in the assay on SK-OV-3 ovarian. The growth in the assay with IGROV1 ovarian is 77.5%; in the assay on OVCAR-3 ovarian, 85.7%; in the assay with HS 578T breast it was 100%; in the assay with NCI/ADR-RES ovarian, 36.6%; with T-47D breast, 28.4%; in the assay on BT-549 breast, 47.5%. Besides, the growth in the assay with MDA-MB-435 melanoma is 65.6%; in the assay on SW-620 colon, 48.8%; with MCF7 breast, 13.5%; in the assay with HCT-116 colon it was 45.2%; in the assay with HCC-2998 colon, 77.8%; with KM12 colon it was 69.8%.

Take `C[C@H]1[C@@H]2[C@H]3CC[C@@H]4[C@@]5(C)Cc6c([nH]c7ccccc67)C(C)(C)[C@@H]5CC[C@@]4(C)[C@]3(C)CC[C@]23CO[C@]1(C)[C@@H](C(=O)/C=C/c1ccccn1)C3`: the growth with SR leukemia was 55.6%; in the assay with RPMI-8226 leukemia it was 62.5%; in the assay with OVCAR-8 ovarian, 63.3%; with OVCAR-5 ovarian, 108%; in the assay with OVCAR-4 ovarian, 83.7%; in the assay on SK-OV-3 ovarian, 112%. The growth in the assay on IGROV1 ovarian was 106%; in the assay with OVCAR-3 ovarian, 96.2%; in the assay on HS 578T breast, 87.7%; with NCI/ADR-RES ovarian, 100%; in the assay with T-47D breast, 65%; with BT-549 breast, 87.1%. In addition, the growth with MDA-MB-435 melanoma was 83.8%; in the assay with SW-620 colon, 95.9%; in the assay on MCF7 breast, 69.2%; in the assay with HCT-116 colon, 46.4%; in the assay with HCC-2998 colon, 103%; with KM12 colon, 93.2%.
